In PubChem BioAssay (EPA / NIEHS) one finds outcome and AC50 data, which are given here for 9 compounds.

Molecules are shown by their SMILES. Records with an inconclusive call do not appear. Activity calls are given as the source filed them. The calls were made as follows, unless noted: active = hit-call score of the fitted dose curve at least 0.9, where 1 is the maximum; inactive = score below 0.9.

Usually AC50 stands for the concentration giving half of the maximal activity seen.

Experiment [1] is described as follows: ATG_PPRE_CIS: Attagene CIS-FACTORIAL HepG2 Assay for human Peroxisome Proliferator-activated Response Element (PPRE) (AID 2282958). Particulars: HepG2 PPRE cis-element reporter, Attagene transcription factor profiling; actives raise or lower the signal. The procedure, abridged: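 HepG2, transient MRTU transfection (cis promoter elements, endogenous TFs). 24 h dosing. RNA → oligo(dT) RT → PCR → 6-FAM primer extension → HpaI digest → CE. Bidirectional fit vs DMSO.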

Experiment [2] is described as follows: ATG_Sox_CIS: Attagene CIS-FACTORIAL HepG2 Assay for human SRY-box transcription factor (SOX) (AID 2282960). To be noted: HepG2 Attagene cis-factorial SOX reporter, mRNA; actives raise or lower the signal. The procedure, abridged: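 Endogenous factor activity in human liver HepG2 cells carrying transfected cis-regulated reporter units. RNA taken 24 h post-dose, reverse-transcribed, PCR-amplified and sized by capillary electrophoresis. Gain or loss of signal fitted relative to DMSO.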

The target in experiment [3] is Transcription factor Sp1 (Homo sapiens) (UniProt P08047). Put plainly: ATG_Sp1_CIS: Attagene CIS-FACTORIAL HepG2 Assay for human Specificity Protein 1 (Sp1) (AID 2282961). To be noted: HepG2 Sp1 cis-reporter transcription, actives raise or lower the signal. The procedure, abridged:
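Transient MRTU-transfected HepG2, 24 h compound exposure. Total RNA → oligo(dT) RT → PCR of reporter → 6-FAM primer extension → HpaI digest → CE. Endpoint fitted both directions vs DMSO.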

Experiment [4] in a line: ATG_SREBP_CIS: Attagene CIS-FACTORIAL HepG2 Assay for human Sterol Regulatory Element Binding (SREBP) (AID 2282962). Particulars: HepG2 Attagene cis-factorial SREBP reporter, mRNA; actives raise or lower the signal. The procedure, abridged: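 Transfected HepG2 (cis-regulated reporter library, endogenous TFs) → compound 24 h → total RNA → oligo(dT) RT → reporter-specific PCR → FAM primer extension, HpaI cut → CE fluorescence. Fit bidirectional vs DMSO.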

Experiment [5] has as its target Signal transducer and activator of transcription 3 (Homo sapiens) (UniProt P40763). The experiment can be described thus: ATG_STAT3_CIS: Attagene CIS-FACTORIAL HepG2 Assay for human Signal Transducer and Activator of Transcription 3 (STAT3) (AID 2282963). Particulars: HepG2, Attagene cis-factorial STAT3 reporter transcription; actives raise or lower the signal. The procedure, abridged: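 After a 24 h compound incubation, total RNA from MRTU-transfected HepG2 cells was converted to cDNA and reporter sequences PCR-amplified, labelled and profiled by capillary electrophoresis. Gain and loss of signal were referenced to DMSO.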

Experiment [6] is described as follows: ATG_TA_CIS: Attagene CIS-FACTORIAL HepG2 Assay for human TA Basal Promoter (AID 2282964). Particulars: HepG2 Attagene CIS-factorial TA basal promoter reporter; actives raise or lower the signal. The method in brief:
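Multiplexed mRNA reporter assay, HepG2, 24 h. Reporter cDNA amplified, 6-FAM primer-extended, HpaI-cut, CE-sized; DMSO = negative control and baseline.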

The nature of experiment [7]: ATG_TCF_b_cat_CIS: Attagene CIS-FACTORIAL HepG2 Assay for human T-Cell-Factor with beta-catenin (TCF/b-cat) (AID 2282965). Particulars: HepG2 TCF/beta-catenin cis-reporter transcription, actives raise or lower the signal. The procedure, abridged: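 Endogenous transcription factor activity is captured through cis-promoter reporter constructs transiently introduced into human HepG2 liver cells. Induced reporter mRNA is measured after 24 h and fitted bidirectionally relative to DMSO.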

The nature of experiment [8]: ATG_TAL_CIS: Attagene CIS-FACTORIAL HepG2 Assay for human TAL Basal Promoter (AID 2282966).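 Also: background control endpoint measuring basal TAL promoter reporter mRNA not a specific factor.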 To be noted: HepG2 Attagene cis-factorial TAL promoter reporter; actives raise or lower the signal. The method in brief: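 HepG2 cells transiently transfected with multiplexed cis-promoter reporter units, dosed 24 h. Reporter mRNA quantified by RT-PCR, 6-FAM labelling, HpaI digestion and capillary electrophoresis; TAL basal promoter serves as background control, fitted bidirectionally versus DMSO.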

The nature of experiment [9]: ATG_TGFb_CIS: Attagene CIS-FACTORIAL HepG2 Assay for human Transforming Growth Factor (TGF) (AID 2282967). Particulars: HepG2 Attagene CIS TGFb reporter, mRNA transcription; actives raise or lower the signal. The method in brief:
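Transcript-level reporter readout: HepG2 transfectants, 24 h exposure, RNA to cDNA, reporter-specific PCR, fluorescent primer extension, capillary sizing against ROX standards. Gain- or loss-of-signal relative to DMSO.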

Experiment [10] can be described thus: ATG_VDRE_CIS: Attagene CIS-FACTORIAL HepG2 Assay for human Vitamin D Receptor Element (VDRE) (AID 2282968). To be noted: HepG2 VDRE cis-reporter transcription, actives raise or lower the signal. The method in brief: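 In transiently transfected HepG2 liver cells, gain or loss of reporter mRNA after 24 h exposure is scored relative to DMSO, using fluorescence detection by capillary electrophoresis of RT-PCR products.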

Experiment [11] deals with Nuclear receptor subfamily 1 group I member 3 (Homo sapiens) (UniProt Q14994). The experiment can be described thus: ATG_CAR_TRANS: Attagene TRANS-FACTORIAL HepG2 Assay for human Constitutive Androstane Receptor (CAR) (AID 2282969; active = hit-call score of the fitted dose curve at least 0.9, where 1 is the maximum;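 also: activators raise reporter mRNA above DMSO so AC50 marks induction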). Particulars: HepG2 Attagene TRANS-FACTORIAL CAR reporter. The procedure, abridged: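 Readout is reporter mRNA induction, quantified by fluorescent primer extension and capillary electrophoresis after RT-PCR. Cells were HepG2 transiently carrying chimeric NR-Gal4 constructs with GAL4-UAS reporters, treated for 24 h; activity scored upward from DMSO.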

Experiment [12] has as its target Estrogen receptor (Homo sapiens) (UniProt P03372). Put plainly: ATG_ERa_TRANS: Attagene TRANS-FACTORIAL HepG2 Assay for human Estrogen Receptor alpha (ERa) (AID 2282970; active = hit-call score of the fitted dose curve at least 0.9, where 1 is the maximum). Particulars: HepG2 Attagene TRANS ERa GAL4 reporter, mRNA. The method in brief: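 HepG2 cells transiently transfected with multiplexed GAL4-UAS reporter units read out chimeric NR-Gal4 activity. After 24 h compound exposure, reporter mRNA was quantified by RT-PCR, 6-FAM labeling, HpaI digestion and capillary electrophoresis, relative to DMSO.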

For experiment [13], the target named is X-box-binding protein 1 (Homo sapiens) (UniProt P17861). The experiment can be described thus: ATG_Xbp1_CIS: Attagene CIS-FACTORIAL HepG2 Assay for human X-box Binding Protein 1 (XBP1) (AID 2282972). To be noted: HepG2 XBP1 cis-element reporter, Attagene multiplex; actives raise or lower the signal. The procedure, abridged:
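HepG2, transient MRTU transfection (cis-promoter driven), 24 h compound exposure. Total RNA → oligo(dT) RT → PCR → 6-FAM labeling → HpaI cut → CE. Bidirectional fit vs DMSO.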

Experiment [14] is described as follows: ATG_M_19_TRANS: Attagene TRANS-FACTORIAL HepG2 Assay for M19 Transcription Factor (Internal Marker) (AID 2282974; active = hit-call score of the fitted dose curve at least 0.9, where 1 is the maximum). Particulars: HepG2 Attagene TRANS-FACTORIAL M19 internal marker reporter. The procedure, abridged:
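Fluorescence of 6-FAM-labelled reporter cDNA fragments, separated by capillary electrophoresis, served as the readout. These derived from HepG2 cells carrying transfected GAL4-UAS reporter units after 24 h dosing, with DMSO as negative control.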

The nature of experiment [15]: ATG_RORE_CIS: Attagene CIS-FACTORIAL HepG2 Assay for human RAR-related Orphan Receptor Element (RORE) (AID 2282959). To be noted: HepG2 Attagene cis-factorial RORE reporter, mRNA; actives raise or lower the signal. The procedure, abridged:
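Transient MRTU transfection of human HepG2 liver cells (FuGene 6); 24 h compound exposure; TriZol RNA, oligo(dT) RT, PCR, FAM labeling, HpaI cut, CE fragment analysis. DMSO = negative control/baseline.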

Experiment [16] can be described thus: ATG_GAL4_TRANS: Attagene TRANS-FACTORIAL HepG2 Assay for GAL4 (Internal Marker) (AID 2282976; active = hit-call score of the fitted dose curve at least 0.9, where 1 is the maximum). Particulars: HepG2 Attagene TRANS GAL4 internal marker reporter. The method in brief: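 Background-control readout: GAL4-UAS reporter transcript in transiently transfected HepG2 cells after 24 h compound exposure. Measured by RT-PCR, 6-FAM primer extension, HpaI digest and capillary electrophoresis; gain-of-signal fit versus DMSO.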

Experiment [17] addresses Bile acid receptor (Homo sapiens) (UniProt Q96RI1). The experiment can be described thus: ATG_FXR_TRANS: Attagene TRANS-FACTORIAL HepG2 Assay for Farnesoid X Receptor (FXR) (AID 2282979; active = hit-call score of the fitted dose curve at least 0.9, where 1 is the maximum;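 also: hits raise reporter mRNA above DMSO so AC50 marks FXR activation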). To be noted: HepG2 Attagene TRANS FXR-GAL4 reporter transcription. The method in brief:
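HepG2 cells were transiently transfected with GAL4-UAS reporters driven by chimeric NR-Gal4 proteins and dosed for 24 h. Reporter mRNA was quantified by RT-PCR, fluorescent labelling, HpaI digestion and capillary electrophoresis, with gain of signal scored versus DMSO.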

Experiment [18] deals with Glucocorticoid receptor (Homo sapiens) (UniProt P04150). The experiment can be described thus: ATG_GR_TRANS: Attagene TRANS-FACTORIAL HepG2 Assay for human Glucocorticoid Receptor (GR) (AID 2282978; active = hit-call score of the fitted dose curve at least 0.9, where 1 is the maximum;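 also: activators score as hits since higher reporter transcript over DMSO is fitted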). Particulars: HepG2 Attagene TRANS GR reporter, mRNA transcription. The method in brief: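 Fluorescent capillary-electrophoresis quantitation of reporter mRNA is the readout, taken 24 h after dosing human HepG2 cells carrying transiently transfected GAL4-UAS reporter units activated by chimeric NR-GAL4 fusions; activity scored as induction over DMSO.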
Chain of Glucocorticoid receptor (Homo sapiens) (P04150 whole entry, looked up, the tested form may be a part): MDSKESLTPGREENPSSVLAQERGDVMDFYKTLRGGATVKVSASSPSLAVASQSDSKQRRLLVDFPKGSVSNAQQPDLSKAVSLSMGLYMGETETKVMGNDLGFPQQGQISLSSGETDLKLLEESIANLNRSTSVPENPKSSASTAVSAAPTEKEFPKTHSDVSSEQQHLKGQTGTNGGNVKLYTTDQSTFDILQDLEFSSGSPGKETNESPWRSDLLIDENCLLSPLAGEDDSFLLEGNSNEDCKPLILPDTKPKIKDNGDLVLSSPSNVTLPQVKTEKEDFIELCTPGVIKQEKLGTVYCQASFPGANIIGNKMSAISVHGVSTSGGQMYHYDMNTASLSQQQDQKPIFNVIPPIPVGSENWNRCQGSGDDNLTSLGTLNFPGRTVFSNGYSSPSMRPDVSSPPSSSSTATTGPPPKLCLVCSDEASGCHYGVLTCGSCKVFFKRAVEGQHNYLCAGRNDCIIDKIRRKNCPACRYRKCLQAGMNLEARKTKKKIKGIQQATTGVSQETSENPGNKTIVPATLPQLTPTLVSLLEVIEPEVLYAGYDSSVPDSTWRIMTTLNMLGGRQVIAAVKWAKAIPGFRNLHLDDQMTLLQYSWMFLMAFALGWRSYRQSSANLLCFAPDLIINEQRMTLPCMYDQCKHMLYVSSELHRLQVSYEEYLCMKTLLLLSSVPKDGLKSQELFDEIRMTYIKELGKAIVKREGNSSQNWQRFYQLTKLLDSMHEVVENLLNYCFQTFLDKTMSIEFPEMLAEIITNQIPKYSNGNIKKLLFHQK

Chain of Bile acid receptor (Homo sapiens) (Q96RI1 whole entry, looked up, the tested form may be a part): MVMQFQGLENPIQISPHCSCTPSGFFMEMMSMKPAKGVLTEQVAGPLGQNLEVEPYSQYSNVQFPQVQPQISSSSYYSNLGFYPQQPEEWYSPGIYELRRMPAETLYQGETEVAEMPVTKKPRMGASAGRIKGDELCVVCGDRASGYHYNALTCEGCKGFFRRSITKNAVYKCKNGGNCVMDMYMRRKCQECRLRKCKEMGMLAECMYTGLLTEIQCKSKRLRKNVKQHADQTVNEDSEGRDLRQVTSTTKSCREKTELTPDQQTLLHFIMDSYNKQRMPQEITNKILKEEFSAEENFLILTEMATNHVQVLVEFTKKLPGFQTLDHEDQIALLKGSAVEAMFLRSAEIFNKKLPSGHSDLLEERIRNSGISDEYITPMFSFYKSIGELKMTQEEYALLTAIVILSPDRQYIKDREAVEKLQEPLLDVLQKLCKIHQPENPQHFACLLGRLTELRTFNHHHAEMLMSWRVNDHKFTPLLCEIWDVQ
Chain of Signal transducer and activator of transcription 3 (Homo sapiens) (P40763 whole entry, looked up): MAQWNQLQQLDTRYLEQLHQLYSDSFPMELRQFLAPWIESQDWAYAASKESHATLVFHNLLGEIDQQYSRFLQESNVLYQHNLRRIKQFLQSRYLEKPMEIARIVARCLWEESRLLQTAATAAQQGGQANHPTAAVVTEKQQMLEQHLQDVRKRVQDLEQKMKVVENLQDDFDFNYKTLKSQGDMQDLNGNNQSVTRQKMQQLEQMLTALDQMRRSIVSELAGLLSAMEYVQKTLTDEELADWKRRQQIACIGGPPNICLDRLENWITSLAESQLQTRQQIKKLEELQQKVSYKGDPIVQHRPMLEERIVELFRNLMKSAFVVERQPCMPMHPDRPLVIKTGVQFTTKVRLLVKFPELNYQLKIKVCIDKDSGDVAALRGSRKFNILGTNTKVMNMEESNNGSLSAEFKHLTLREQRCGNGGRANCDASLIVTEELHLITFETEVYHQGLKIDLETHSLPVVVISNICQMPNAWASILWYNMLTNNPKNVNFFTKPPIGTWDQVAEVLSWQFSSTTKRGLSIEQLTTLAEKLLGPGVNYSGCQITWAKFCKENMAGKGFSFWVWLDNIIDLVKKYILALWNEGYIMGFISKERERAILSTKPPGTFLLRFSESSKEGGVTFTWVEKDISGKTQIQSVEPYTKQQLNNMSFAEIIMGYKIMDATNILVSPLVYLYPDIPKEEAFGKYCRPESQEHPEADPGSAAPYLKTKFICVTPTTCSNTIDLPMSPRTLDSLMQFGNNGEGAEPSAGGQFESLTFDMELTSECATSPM
Chain of Transcription factor Sp1 (Homo sapiens) (P08047 whole entry, looked up): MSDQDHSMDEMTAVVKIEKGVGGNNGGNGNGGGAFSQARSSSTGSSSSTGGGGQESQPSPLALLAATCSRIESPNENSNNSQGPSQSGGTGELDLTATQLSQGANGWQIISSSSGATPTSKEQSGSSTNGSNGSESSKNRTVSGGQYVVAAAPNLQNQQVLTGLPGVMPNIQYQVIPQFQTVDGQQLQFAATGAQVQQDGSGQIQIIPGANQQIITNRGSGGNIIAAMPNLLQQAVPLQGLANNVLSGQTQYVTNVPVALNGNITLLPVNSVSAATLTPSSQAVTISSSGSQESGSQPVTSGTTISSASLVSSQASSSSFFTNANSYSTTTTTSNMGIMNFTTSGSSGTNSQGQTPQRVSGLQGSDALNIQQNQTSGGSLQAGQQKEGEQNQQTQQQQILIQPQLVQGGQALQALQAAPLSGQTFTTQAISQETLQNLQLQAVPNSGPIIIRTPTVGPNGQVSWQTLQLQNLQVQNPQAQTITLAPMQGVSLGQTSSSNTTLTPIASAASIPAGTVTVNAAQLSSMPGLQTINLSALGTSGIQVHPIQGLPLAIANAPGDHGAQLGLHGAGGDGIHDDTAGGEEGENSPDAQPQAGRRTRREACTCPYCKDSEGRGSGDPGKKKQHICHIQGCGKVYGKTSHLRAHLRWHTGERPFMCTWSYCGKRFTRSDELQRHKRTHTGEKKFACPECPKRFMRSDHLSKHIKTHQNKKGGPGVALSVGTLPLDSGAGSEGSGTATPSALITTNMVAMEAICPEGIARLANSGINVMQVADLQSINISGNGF
Chain of X-box-binding protein 1 (Homo sapiens) (P17861 whole entry, looked up): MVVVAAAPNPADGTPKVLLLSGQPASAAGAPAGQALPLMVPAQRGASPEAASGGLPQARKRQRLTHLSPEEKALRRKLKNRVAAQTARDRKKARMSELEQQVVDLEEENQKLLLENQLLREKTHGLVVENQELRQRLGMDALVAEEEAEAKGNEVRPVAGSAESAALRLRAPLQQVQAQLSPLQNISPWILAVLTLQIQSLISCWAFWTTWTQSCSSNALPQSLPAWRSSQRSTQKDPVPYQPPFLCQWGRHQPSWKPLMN
Chain of Estrogen receptor (Homo sapiens) (P03372 whole entry, looked up, the tested form may be a part): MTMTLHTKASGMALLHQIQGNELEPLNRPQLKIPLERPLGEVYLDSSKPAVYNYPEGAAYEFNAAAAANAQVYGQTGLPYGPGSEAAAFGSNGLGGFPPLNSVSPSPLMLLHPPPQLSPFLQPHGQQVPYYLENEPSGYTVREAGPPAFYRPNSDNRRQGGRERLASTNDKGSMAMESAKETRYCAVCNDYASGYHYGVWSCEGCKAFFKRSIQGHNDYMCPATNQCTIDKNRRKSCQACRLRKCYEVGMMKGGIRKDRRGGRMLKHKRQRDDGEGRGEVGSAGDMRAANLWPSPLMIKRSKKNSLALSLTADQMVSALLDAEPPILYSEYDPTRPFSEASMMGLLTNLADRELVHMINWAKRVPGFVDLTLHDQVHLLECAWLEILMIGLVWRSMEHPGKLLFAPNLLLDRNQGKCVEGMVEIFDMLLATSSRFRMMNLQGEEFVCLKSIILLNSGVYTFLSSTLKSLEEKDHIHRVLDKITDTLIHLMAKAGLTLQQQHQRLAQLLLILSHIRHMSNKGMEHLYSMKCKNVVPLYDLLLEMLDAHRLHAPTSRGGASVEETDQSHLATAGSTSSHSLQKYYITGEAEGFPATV
Chain of Nuclear receptor subfamily 1 group I member 3 (Homo sapiens) (Q14994 whole entry, looked up, the tested form may be a part): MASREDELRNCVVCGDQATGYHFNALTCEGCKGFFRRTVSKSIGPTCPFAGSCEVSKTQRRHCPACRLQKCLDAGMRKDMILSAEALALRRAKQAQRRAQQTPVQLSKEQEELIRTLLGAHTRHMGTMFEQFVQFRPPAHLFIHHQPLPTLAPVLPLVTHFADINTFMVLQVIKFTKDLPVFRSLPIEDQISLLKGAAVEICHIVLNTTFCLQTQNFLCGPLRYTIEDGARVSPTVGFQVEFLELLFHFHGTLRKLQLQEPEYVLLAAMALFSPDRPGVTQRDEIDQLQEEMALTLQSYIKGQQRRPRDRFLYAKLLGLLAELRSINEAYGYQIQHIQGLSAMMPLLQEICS

Regarding `COC(=O)c1sccc1S(=O)(=O)NC(=O)Nc1nc(C)nc(OC)n1`, the call in [1], in experiment [2], in [3], in experiment [4], in [5] and in experiment [6] was inactive. Besides, the compound was called inactive in [7], in experiment [8], in [9], in [10], in experiment [11] and in experiment [12]. For the same compound, the call in experiment [13] and in experiment [14] was inactive.

In the case of `O=Cc1cccc(Oc2ccccc2)c1`, the result in [1], in [15], in [3], in experiment [4], in experiment [5] and in experiment [6] was inactive. Besides, the call in [7], in experiment [8], in experiment [9], in experiment [10], in experiment [11] and in experiment [13] was inactive. In addition, the AC50 in experiment [12] is 26.6 µM (active).

Take `CC(C)(OO)c1ccccc1`: the result in experiment [1], in [15], in [3], in experiment [4], in experiment [6] and in experiment [7] was inactive. Besides, the result in experiment [8], in experiment [9], in experiment [10], in experiment [13], in experiment [14] and in [16] was inactive. Moreover, in experiment [17], the result was inactive. Further, in [12], the AC50 was 100 µM (active).

Take `CCOP(=S)(OCC)Oc1nc(Cl)c(Cl)cc1Cl`: the outcome in experiment [1], in experiment [15], in experiment [2], in experiment [6], in experiment [7] and in [9] was inactive. For the same compound, the result in experiment [11], in experiment [14], in experiment [18] and in [17] was inactive. Besides, the AC50 in experiment [3] is 65.3 µM (active); in experiment [4] it was 68.1 µM (active); in [10] it was 5.83 µM (active); in experiment [12], 26.9 µM (active); in [13], 100 µM (active).

On to `N#CN=C(N)N`, for which the compound was called inactive in [1], in experiment [15], in [3], in [4], in experiment [5] and in experiment [6]. In addition, the result in experiment [7], in [8], in experiment [9], in experiment [10], in [12] and in experiment [13] was inactive. The compound was classed as inactive in experiment [16] and in [17].

In the case of `C=CCc1ccc(OC)cc1`, the result in experiment [1], in experiment [15], in [3], in experiment [4], in experiment [5] and in experiment [7] was inactive. Further, the outcome in [8], in experiment [9], in [11], in experiment [13] and in [16] was inactive.

Turning to `Cc1cc(=O)[nH]o1`, the call in experiment [1], in experiment [15], in experiment [3], in experiment [4], in experiment [5] and in [6] was inactive. Moreover, the outcome in experiment [7], in experiment [8], in experiment [9], in experiment [12], in experiment [13] and in experiment [16] was inactive.

Consider `CCCCCCCCCl`, for which the compound was classed as inactive in experiment [1], in experiment [2], in experiment [3], in experiment [4], in experiment [5] and in experiment [6]. For the same compound, the compound was called inactive in [7], in experiment [8], in [9], in experiment [10] and in experiment [13].

For `Clc1nc(Cl)nc(Cl)n1`, the result in [1], in experiment [15], in [3], in [4], in experiment [5] and in [6] was inactive. The compound was called inactive in experiment [7], in [8], in experiment [9], in [10], in experiment [12] and in experiment [13]. The call in experiment [16] was inactive.
